A selection: hits, their analogues and other compounds. The true share with any hit is near 7.3%.
Rab9 prom act – Rab9 promoter activation; Potency, µM (highest dose often 9.22 µM), without a hit: top-dose activation, negative = inhibition, hits mostly activators; Huh7 Rab9 promoter-luciferase reporter, luminescence, 24 h; 320,000 compounds, 2.8% hits; AID 485297; further: % of control where 0% means no effect; nearly all actives have a fitted effect of over 60% in size
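Promoter activation is measured as luciferase luminescence in Huh7 cells stably transfected with a Rab9 promoter–luciferase construct, following 24 h compound exposure at 37 °C and 10 min reagent incubation at ambient temperature.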
NPC1 promoter act – activators of NPC1 promoter; Huh7 NPC1 promoter luciferase reporter, 24 h; Potency, µM (titrated, usually from 9.22 µM), for inactives: top-dose activation, most hits filed as activators; 320,000 compounds, 2.4% hits; further: % of control where 0% means no effect; nearly all actives have a fitted effect of over 60% in size
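Stable NPC1-promoter luciferase Huh7 line; cpd (DMSO) 24 h, 37 °C, 5% CO2; Amplite luciferase reagent 10 min RT; luminescence readout. qHTS format.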
FLuc counter – inhibits or activates purified firefly luciferase, miR-21 counter-screen; P08659; purified FLuc, Km substrates, luminescence inhibition; Potency, µM (highest dose often 57.5 µM), for inactives: at the highest dose activity change, negative = inhibition, most hits filed as inhibitors; 360,000 compounds, 6.9% hits;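 further: plate controls were vehicle for no effect and reference inhibitor for full effect; nearly all actives have a fitted effect of over 55% in size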
Target sequence (P08659 whole entry, looked up): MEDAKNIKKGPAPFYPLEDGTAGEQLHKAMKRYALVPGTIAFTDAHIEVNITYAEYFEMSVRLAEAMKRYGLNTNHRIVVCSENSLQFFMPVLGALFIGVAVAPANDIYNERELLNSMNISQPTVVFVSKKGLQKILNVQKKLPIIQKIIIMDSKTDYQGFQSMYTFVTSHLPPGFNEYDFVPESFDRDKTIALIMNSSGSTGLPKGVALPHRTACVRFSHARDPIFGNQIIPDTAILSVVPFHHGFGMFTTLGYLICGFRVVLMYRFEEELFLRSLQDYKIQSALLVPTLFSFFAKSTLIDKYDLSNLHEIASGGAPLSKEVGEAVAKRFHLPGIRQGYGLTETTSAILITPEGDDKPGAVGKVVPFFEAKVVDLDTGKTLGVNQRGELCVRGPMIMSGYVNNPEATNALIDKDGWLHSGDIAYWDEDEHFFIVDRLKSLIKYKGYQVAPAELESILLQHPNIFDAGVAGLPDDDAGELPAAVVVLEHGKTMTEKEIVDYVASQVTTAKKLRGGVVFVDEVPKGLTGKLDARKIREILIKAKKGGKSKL
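Biochemical qHTS of compounds, final roughly 60 µM downward over six points, against 10 nM purified firefly luciferase using Km concentrations of substrates (10 uM D-luciferin, 10 uM ATP) in Tris acetate pH 7.5 buffer; luminescence output.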
SMN2 splice up – increases expression of the SMN2 splice variant. HEK293 SMN2-luciferase splicing reporter, luminescence, 30-36 h. Potency, µM (series often up to 46.1 µM), inactives show at the highest dose activity change, positive = activation, most hits filed as activators. AID 1458. 210,000 compounds, 2.8% hits; further: % of control where 0% means no effect; nearly all actives have a fitted effect of over 55% in size
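HEK293 cells carry an SMN2 minigene-luciferase reporter in which exon 7 inclusion puts luciferase in frame. Cells were seeded at 2000 cells/well, attached for 10-12 hours, then exposed to compounds for 30-36 hours at 37C before ONE-Glo luminescence.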
ELG1 genotoxic – inducers of genotoxicity in HEK293T ELG1-luciferase cells. HEK293T ELG1-luciferase reporter, luminescence, 16 h. Potency, µM (doses to about 46 µM), without a hit: at the highest dose activity change, positive = activation, most hits filed as activators. 330,000 compounds, 1.3% hits. AID 504466; further: % of control where 0% means no effect; nearly all actives have a fitted effect of over 60% in size
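After overnight (16 hr) compound treatment at 37 °C, ELG1-luciferase HEK293T cells were lysed with ONE-Glo; luminescence quantified 30 min later at room temperature.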
Luc counter – blocks Kinase-Glo luciferase, a counter-screen artifact | Q27757 | Kinase-Glo luciferase, ATP luminescence, 8 min | Potency, µM (doses to about 38.3 µM), inactives show top-dose activity change, negative = inhibition, most hits filed as inhibitors | 200,000 compounds, 0.28% hits | AID 1379; further: on the % scale 0 is the no-effect control and ±100 the full control effect; nearly all actives have a fitted effect of over 60% in size
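Recombinant Kinase-Glo luciferase, 10 uM ATP (linear range), luciferin; imidazole pH 7.2 / KCl / MgCl2 / Tween / BSA buffer; 8 min RT; luminescence.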
Starred values were filed as active, the others as inactive; ? = inconclusive; nt = no result given; [ ] = dose if it differs, or a comment. The call rests on the fitted dose curve; in most records, active means well fitted curve in the direction sought with a large enough effect; inconclusive means small, poorly fitted or top-dose-only effect, or another doubt; inactive means no such curve, though single readings can be large; an effect the other way counts as inactive or inconclusive. Potency means the concentration at half of the fitted maximal effect.

SMILES | Rab9 prom act | NPC1 promoter act | FLuc counter | SMN2 splice up | ELG1 genotoxic | Luc counter
c1ccc2c(Nc3nnc(-c4ccncc4)s3)cccc2c1 | ? | ? | 5.4µM* | ? | 18% | -13%
COc1cccc(COC(=O)Nc2ccccc2F)c1 | 2µM* | 1.1µM* | 11µM* | nt | 4.1µM* | nt
Cc1[nH]nc(-c2ccc(O)c(C)c2O)c1Oc1ccccc1 | 1% | -2% | -10% | -1% | 0% | -3%
CN(C)c1ccc(/C=N\Nc2ccccn2)cc1 | 0.63µM* | 0.89µM* | 0.95µM* | nt | 5.2µM* | nt
Cc1nc2ccccc2nc(C)c1=NOCc1cccc(F)c1 | -1% | -2% | -11% | 20µM* | -6% | 1%
CCOc1ccc2nc(NC(=O)CSc3ccccc3)sc2c1 | 12% | 22% | 21µM* | ? | 13% | -4%
O=C(NC(=S)NC1CCCCCC1)c1cncc(Br)c1 | 20% | ? | ? | 16µM* | ? | 2%
O=C(/C=N/O)NCc1cccnc1 | 0% | 4% | 3% | nt | 0% | nt
Cc1cc(C(=O)N/N=C/c2cccnc2)n[nH]1 | 11% | 0% | -5% | nt | 2% | nt
CCOC(=O)c1sc(N2C(=O)c3oc4cc(C)c(C)cc4c(=O)c3C2c2cccc(O)c2)nc1C (stereo unspecified) | nt | nt | -10% | 1% | nt | nt
CCOC(=O)c1cnc2c(Cl)cc(Cl)cc2c1NCCCN1CCOCC1 | 0% | -6% | -20% | nt | -1% | nt
CSc1ncccc1C(=O)OCC(=O)c1ccccc1Br | -2% | 1% | 8.5µM* | -6% | 10% | -16%
O=C(O)c1ccc(NC2=C/C(=N/S(=O)(=O)c3ccccc3)c3ccccc3C2=O)cc1 | -39% | -40% | 15µM* | -103% | -16% | -27%
CC(=O)Nc1sc(N/N=C/c2ccccc2)nc1-c1ccc(C)cc1 | -2% | -1% | 8.5µM* | nt | 4% | nt
O=C(Nc1cccc(C(=O)O)c1)/C(=C\c1ccccc1)NC(=O)c1cccc2ccccc12 | 0% | -4% | 21µM* | nt | 0% | -1%
O=C(Nc1ccc(Cl)c(S(=O)(=O)N2CCOCC2)c1)c1ccc(OCC2CCCO2)cc1 (stereo unspecified) | -44% | -34% | -18% | -58% | -20% | -2%
Cc1ccc(NC(=O)Nc2cccs2)c(Cl)c1 | nt | nt | 8.5µM* | 6% | nt | -4%
N#C/C(=C(/O)c1cccc(F)c1)c1nc2ccccc2s1 | ? | ? | 19µM* | nt | 9% | nt
COc1ccc(C(=O)NCC2(c3ccccc3)CCCC2)c(OC)c1 | -4% | -4% | -1% | nt | -8% | nt
c1cn2cc(CSC3CCCCC3)nc2s1 | 4µM* | 3.2µM* | 12µM* | 14µM* | 2.3µM* | -12%
COc1ccc(C(=O)NC(=S)Nc2cccnc2)cc1OC | -4% | -1% | -21% | -2% | 3% | -9%
COc1cccc(-c2nc(-c3ccc(NC(=O)c4cccnc4)cc3)no2)c1 | 30% | ? | ? | -11% | 13% | 1%
O=C(NCCc1ccccc1)c1cnc2ccccn2c1=O | 0.56µM* | 0.89µM* | 11µM* | 4µM* | 21% | -7%
CCC1CCCCN1CCCNC(=O)CSc1nc2nc(C)c(Cc3ccccc3)c(C)n2n1 (stereo unspecified) | 6% | -5% | -2% | nt | -2% | nt
O=C(c1cc2c(s1)CCCC2)n1cccn1 | -6% | -1% | 21µM* | -1% | 5% | -4%
SMILES | Rab9 prom act | NPC1 promoter act | FLuc counter | SMN2 splice up | ELG1 genotoxic | Luc counter
O=C(Nc1ccccc1)C1CC2CCC1C2 (stereo unspecified) | 3% | 3% | -20% | nt | -5% | nt
COc1ccc(CCNC(=O)C(C)SCC(=O)Nc2ccc(F)cc2)cc1 (stereo unspecified) | nt | nt | nt | nt | 2% | nt
NC(=O)c1cccc2ccccc12 | -3% | 1% | -2% | nt | 0% | nt
COCc1cc(C)n(CC(=O)Nc2ccccc2OC)c(=O)c1C#N | -8% | -3% | 2% | -15% | -1% | 0%
Cc1nc2cc(NC(=O)Nc3cccc([N+](=O)[O-])c3)ccc2n1C | 0.71µM* | 0.35µM* | 1.9µM* | nt | ? | nt
O=C(Nc1ccccc1)c1cc2ccccc2c(=O)s1 | 2.8µM* | ? | 11µM* | ? | -4% | -6%
NS(=O)(=O)c1ccc(NC(=O)c2ccc(-c3ccccc3)cc2)cc1 | -4% | -3% | -1% | 17% | 10% | 3%
Cc1oc2ccc(OCC(N)=O)cc2c1C(=O)OC(C)C | 2% | -4% | 3% | -27% | -2% | -3%
N#Cc1c(N2CCOCC2)nsc1-c1ccc(C(F)(F)F)cc1 | ? | ? | 7.6µM* | nt | ? | nt
COc1ccc(CN(C(=O)c2oc3cc(C)c(C)cc3c2C)C2CCS(=O)(=O)C2)cc1OC (stereo unspecified) | -13% | -9% | 4% | nt | -4% | nt
O=C1NN(c2ccccc2)C(=O)/C1=C/c1coc2ccccc2c1=O | -8% | -3% | ? | 1% | 16% | -2%
CCOC(=O)c1c(NC(=O)CSc2nc3cccnc3n2C)sc(C(C)=O)c1C | 0% | -7% | 0% | -23% | 0% | -2%
O=C(Nc1nc2ccccc2[nH]1)C1CCN(C(=O)c2ccc(F)cc2)CC1 | -1% | -4% | -14% | nt | -2% | nt
Cc1c(-c2nc(-c3ccncc3)no2)cccc1[N+](=O)[O-] | 22% | 26% | -15% | nt | 4% | nt
Cc1ccc(N2C(=O)C3C(C2=O)N2CCCN2C3c2ccccc2)cc1C (stereo unspecified) | -1% | -2% | -3% | -8% | 1% | 1%
Cn1cnnc1SCC(=O)Nc1ccc(OCc2ccccc2)cc1 | ? | 21% | 15µM* | ? | 16% | -3%
O=C(O)C1CCCCC1C(=O)Nc1ccc(-c2ccccc2)cc1 (stereo unspecified) | ? | 18% | 17µM* | 27% | ? | 1%
CC(C)=CCl | nt | nt | nt | 25% | nt | nt
O=C(NCCc1ccccc1)c1oc2ccccc2c1COc1ccccc1 | -2% | -1% | ? | -16% | -1% | -1%
O=C(CCCC(=O)c1ccc(F)cc1)c1ccc(F)cc1 | 1µM* | 2.8µM* | 3µM* | nt | ? | nt
O=c1c2c3c(sc2ncn1/N=C/c1ccccc1)CCCC3 | 22% | 25% | 11µM* | 20µM* | ? | -1%
CCC(/C=N/Nc1ccc(S(=O)(=O)N2CCCC2)cc1[N+](=O)[O-])CC | -4% | 0% | -1% | 12% | 10% | -2%
Cn1c(/C(C#N)=C(\O)c2cccc(F)c2)nc2ccccc21 | 12% | 30% | -5% | nt | ? | nt
O=C(c1[nH]nc2c1CCc1ccccc1-2)N1CCN(Cc2ccc3c(c2)OCO3)CC1 | -41% | -10% | 12% | nt | -5%[9.26 µM] | nt
